Entries with a potency or affinity are not part of this list. Unmarked numbers belong to inactive results.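 The calls were made as follows: active = every repeat run showing a signal drop whose fitted half-maximal concentration is at most twice the top tested concentration; inconclusive = repeat runs disagree, or flat partial drop, or poor fit; inactive = the rest.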
Assay: HEK293T cytotoxicity, dose response, cytotoxicity control for miR-122 modulator project, cell-based, activator set, cherry-pick (AID 720690);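 also: 0% = neutral control wells and -100% = MG132 cytotoxic control wells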
Conditions: HEK293T viability, CellTiter-Glo luminescence, 48 h; series mostly up to 26 µM; activity change, negative = cytotoxicity: at the top concentration

| Compound | activity change, negative = cytotoxicity |
| --- | --- |
| COc1ccc(C#Cc2ccc3c(c2)O[C@H](CN(C)C(=O)CN2CCOCC2)[C@H](C)CN([C@@H](C)CO)S3(=O)=O)cc1 | -13% |
| Clc1ccc(CSc2nnc(-c3ccncc3)o2)c(Cl)c1 | -8.49% |
| CO[C@H]1CN(C)C(=O)c2cc(NC(=O)c3ccccc3F)ccc2OC[C@@H](C)N(C)C[C@@H]1C | -1.08% |
| CCCNC(=O)N1[C@H](CO)[C@H](c2ccc(-c3ccccc3)cc2)[C@@H]1CNC(C)=O | -2.1% |
| CCCNC(=O)Nc1ccc2c(c1)C(=O)N(C)[C@H]1CC[C@@H](CC(=O)NCC3CCCCC3)O[C@@H]1CO2 | 4.38% |
| CCC(=O)NC[C@@H]1[C@@H](c2ccc(C3=CCCC3)cc2)[C@@H](CO)N1C(C)=O | 4.93% |
| OC[C@H]1[C@@H](c2ccccc2)[C@H](CNCC2CCC2)N1CC1CC1 | -6.36% |
| CNC(=O)C[C@H]1CC[C@@H]2[C@H](COc3ccc(NC(=O)Nc4ccccc4)cc3C(=O)N2C)O1 | 3.51% |
| CN1C(=O)c2cc(NC(=O)c3cccs3)ccc2OC[C@@H]2O[C@@H](CC(=O)NCCN3CCCCC3)CC[C@@H]21 | -7.8% [at 23.5 µM] |
| COC(=O)C[C@H]1CC[C@H]2[C@H](COc3ccc(NC(=O)NC(C)C)cc3C(=O)N2C)O1 | 2.42% |
| COCC(=O)N1[C@@H](CO)[C@@H]2c3ccccc3N(C(=O)c3cccnc3)C[C@@H]21 | -15.7% |
| CCCC(=O)Nc1ccc2c(c1)C(=O)N(C)[C@@H]1CC[C@H](CC(=O)N3CCc4ccccc4C3)O[C@H]1CO2 | -5.47% |
| C[C@H]1CN([C@@H](C)CO)C(=O)c2cc(C#CC3CCCC3)cnc2O[C@H]1CN(C)C(=O)Cc1ccccn1 | -7.48% |
| CCOc1cc(C(=O)NC(C)COC)cc(OCC)c1OCC (stereo unspecified) | 0.828% |
| COc1ccc(N2CCc3c(C)nc4c(OC)cc(OC)cc4c32)c(OC)c1 | -19.9% |
| COc1cccc(-c2csc(N3CCN(CC(=O)Nc4ccc5c(c4)OCO5)CC3)n2)c1 | 5.74% |
| Cc1ccc(-c2ccc3c(c2)O[C@H](CN(C)Cc2cncnc2)[C@H](C)CN([C@@H](C)CO)S3(=O)=O)cc1 | -21.3% |
| CCNC(=O)Nc1ccc2c(c1)C(=O)N(C)[C@H]1CC[C@H](CC(=O)Nc3ccccc3F)O[C@@H]1CO2 | 8.23% |

| Compound | activity change, negative = cytotoxicity |
| --- | --- |
| CN(C)CCNC(=O)C1CC(=O)N(c2ccc(F)c(Cl)c2)C1 (stereo unspecified) | -5.76% |
| COc1ccc(S(=O)(=O)Nc2cc(C)cc(C)n2)c2ccccc12 | 16.4% |
| COCC(=O)Nc1ccc2c(c1)C(=O)N(C)[C@@H]1CC[C@H](CC(=O)NC3CCCC3)O[C@H]1CO2 | -3.23% |
| CO[C@@H]1CN(C)C(=O)c2cc(NC(=O)c3cccc(Oc4ccccc4)c3)ccc2OC[C@H](C)NC[C@@H]1C | -5.67% |
| CN1C(=O)c2cc(NC(=O)c3cccc(F)c3)ccc2OC[C@@H]2O[C@@H](CC(=O)O)CC[C@@H]21 | -6.33% [at 23.5 µM] |
| C[C@H](CO)N1C[C@H](C)[C@@H](CN(C)C(=O)C2CCOCC2)Oc2cc(C#Cc3ccncc3)ccc2S1(=O)=O | -19.7% |
| C/C=C/c1ccc([C@H]2[C@@H](CO)N(Cc3ccccn3)[C@H]2CNC(C)=O)cc1 | -9.49% [at 23.5 µM] |
| CN1CCN(c2ccc(Cl)cc2NC(=O)c2ccc(S(=O)(=O)N3CCCCCC3)cc2)CC1 | -2.63% |
| O=C(Nc1ccc(F)cc1)N1C[C@@H]2[C@H](c3ccccc31)[C@H](CO)N2C(=O)Cc1ccccc1 | 3.89% [at 23.5 µM] |
| N#Cc1ccc(C(=O)Nc2ccc(N3CCN(C(=O)c4ccco4)CC3)cc2)c(F)c1 | 8.37% |
| CC(C)OCCCNC(=O)c1ccncc1 | -7.92% |
| CNC(=O)C[C@H]1CC[C@@H]2[C@H](COc3ccc(NC(=O)NC(C)C)cc3C(=O)N2C)O1 | -2.56% [at 23.5 µM] |
| O=C(Nc1ccccc1F)N1[C@H](CO)[C@@H]2c3ccccc3NC[C@@H]21 | -11.2% [at 23.5 µM] |
| COCC(=O)Nc1ccc2c(c1)C(=O)N(C)[C@H]1CC[C@@H](CC(=O)NC3CCCC3)O[C@H]1CO2 | 9.16% |
| COc1ccc(-c2ccc3c(c2)O[C@H](CN(C)C(=O)Nc2ccccc2F)[C@H](C)CN([C@@H](C)CO)S3(=O)=O)cc1 | -12.4% |
| CN1C(=O)c2cc(NC(=O)c3cccc(F)c3)ccc2OC[C@@H]2O[C@@H](CC(=O)Nc3ccccc3)CC[C@@H]21 | -29.8% [at 23.5 µM] |
| CCCNC(=O)C[C@H]1CC[C@@H]2[C@@H](COc3ccc(NC(=O)c4ccc(C(F)(F)F)cc4)cc3C(=O)N2C)O1 | -43.4% |
| CN1C(=O)c2cc(NC(=O)c3ccccc3F)ccc2OC[C@H]2O[C@@H](CC(=O)NCc3ccc4c(c3)OCO4)CC[C@@H]21 | -4.16% |

From PubChem BioAssay AID720690 (Broad Institute, 2013)
